Cycloheximide cs = counter-screen hit for Shiga toxin inhibitors, cycloheximide; cell reporter, cycloheximide protein synthesis inhibition counterscreen; max response, %; hit rate 12% among 300,000; in the data active = max response mostly above about 13%, no sharp cut-off; inactive = mostly below about 14%; note: read at 38.3 µM for the half of the compounds with a filed dose; 0% is about no effect
RE007 growth inh = less growth of the S. pombe RE007 Vpr strain. Potency, µM (top dose mostly 92.2 µM), inactives show top-dose activity change, negative = less growth, actives largely listed as inhibitors. hit rate 0.21% among 360,000. AID 651644. S. pombe RE007 Vpr strain, BacTiter-Glo ATP luminescence, 24 h; active = well fitted falling curve with a large enough effect; inconclusive = small, poorly fitted or top-dose-only effect; inactive = no such curve, though single readings can be large or run the other way; note: potency is the fitted concentration of half-maximal effect; % is set by controls: 0 for no effect and ±100 for the full control effect; nearly all actives have a fitted effect of over 50% in size
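Fission yeast RE007 carrying one integrated HIV-1 vpr copy, seeded at OD 0.01 in PMG+AL medium with 23 nL pinned compound. Grown 24 h at 30 degrees; viability read by BacTiter-Glo luminescence after 5 min.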
Tb PYK inh = blocks Trypanosoma brucei pyruvate kinase. Q57TT1. TbPYK enzyme, Kinase-Glo Plus ATP luminescence, 45 min. Potency, µM (highest dose often 76.8 µM), for the others: at the top dose activity, negative = inhibition, usual class: inhibitors. hit rate 0.12% among 410,000; note: potency is the fitted concentration of half-maximal effect; % is set by controls: 0 for no effect and ±100 for the full control effect; nearly all actives have a fitted effect of over 50% in size
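Activity of T. brucei pyruvate kinase was followed by Kinase-Glo Plus luminescence after the enzyme reacted 45 min at room temperature with 130 uM ADP (final) and substrate. Test compounds were added before ADP at multiple concentrations.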
FBPA Giardia inh = Giardia lamblia aldolase inhibition; A8B2U2; purified Giardia FBPA; Potency, µM (doses to about 59.6 µM), without a hit: at the highest dose activity, negative = inhibition, hits mostly inhibitors; hit rate 0.71% among 290,000; AID 2451; note: potency is the fitted concentration of half-maximal effect; % is set by controls: 0 for no effect and ±100 for the full control effect; nearly all actives have a fitted effect of over 55% in size
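Giardia FBPA (40 nM reagent) was preincubated 10 min at RT with compound (up to 57.5 uM final), then substrate plus GAPDH/TPI/NAD/arsenate coupling system with diaphorase/resazurin was added; resorufin fluorescence (525/598 nm) was read after 20 min.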
LmPK inhibitor = blocks Leishmania mexicana pyruvate kinase activity; hit rate 0.37% among 290,000; AID 1721; purified LmPK, Kinase-Glo ATP luminescence, 1 h; Q27686; Potency, µM (titrated, usually from 57.5 µM), for inactives: at the top dose activity change, negative = inhibition, most hits filed as inhibitors; note: potency is the fitted concentration of half-maximal effect; % is set by controls: 0 for no effect and ±100 for the full control effect
Target sequence (Q27686 whole entry, looked up): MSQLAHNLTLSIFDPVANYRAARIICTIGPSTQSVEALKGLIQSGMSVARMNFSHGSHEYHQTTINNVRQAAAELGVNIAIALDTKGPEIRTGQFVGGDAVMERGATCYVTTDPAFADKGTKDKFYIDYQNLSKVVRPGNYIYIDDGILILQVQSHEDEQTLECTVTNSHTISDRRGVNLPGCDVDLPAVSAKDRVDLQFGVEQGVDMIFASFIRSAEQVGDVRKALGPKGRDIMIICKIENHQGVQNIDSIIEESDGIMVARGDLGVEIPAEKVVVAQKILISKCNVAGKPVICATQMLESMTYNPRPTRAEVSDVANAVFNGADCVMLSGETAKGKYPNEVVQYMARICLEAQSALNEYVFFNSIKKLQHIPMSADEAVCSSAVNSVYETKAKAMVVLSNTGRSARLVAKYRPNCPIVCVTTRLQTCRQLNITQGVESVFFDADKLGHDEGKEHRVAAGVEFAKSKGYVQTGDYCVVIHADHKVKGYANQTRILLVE
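Pyruvate kinase activity monitored as ATP production (luciferase luminescence). Conditions: 0.1 nM enzyme, 0.5 mM PEP, 0.1 mM ADP, 1 h, RT; normalized against uninhibited and no-enzyme wells.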
Shiga inhibitor = inhibitors of Shiga toxin in Vero cells | inhibition, % at 38.7 µM | AID 2315 | Vero cells, Shiga toxin protein synthesis inhibition reporter | hit rate 9.2% among 290,000; in the data active = inhibition mostly above about 28%, no sharp cut-off; inactive = mostly below about 43%; note: 0% is about no effect
An asterisk follows results filed as active; ? = inconclusive; / = no result given; + = active, no number; [ ] = remark or other dose. This is one part of a sample in which hits are shown more often than they occur. Unless noted, calls come from the whole dose curve; as a rule, active = well fitted curve in the direction sought with a large enough effect; inconclusive = small, poorly fitted or top-dose-only effect, or another doubt; inactive = no such curve, though single readings can be large; an effect the other way counts as inactive or inconclusive.

SMILES	Cycloheximide cs	RE007 growth inh	Tb PYK inh	FBPA Giardia inh	LmPK inhibitor	Shiga inhibitor
O=C(CCc1ccccc1)NNC(=O)CCc1ccccc1	-2	3%	3%	12%	0%	-4
O=C(Nc1ccc2nsnc2c1)N1CCCCCC1	43*	-16%	11%	-26%	-10%	109
N/C(=N\OC(=O)COc1ccccc1Cl)c1ccc(Cl)cc1	15*	9%	-1%	0%	6%	+
CC1CCC(NC(=O)Nc2cccs2)CC1 (configuration not stated)	24*	-8%	-8%	-1%	6%	44*
O=C(COc1ccccc1Cl)Nc1ccc(-c2nc3ccccc3s2)cc1	38*	/	-4%	/	/	31
Cc1nc(NC(=O)CSc2ccc(-c3nc4ccccc4[nH]3)cn2)sc1C	2	-22%	-5%	-1%	0%	22
CCCc1nc2ccccc2c(=O)n1/N=C/c1ccc(O)cc1O	6	-1%	-6%	?	0%	-10
Cc1ccc(S(=O)(=O)N2CCOCC2)cc1C(=O)Nc1ccc(-c2cn3ccsc3n2)cc1	20*	4%	0%	-5%	0%	18
O=C(N/N=C/c1cccc(OC(=O)c2ccccc2Cl)c1)c1cccnc1	25*	3%	-9%	0%	-3%	49*
COc1ccc([N+](=O)[O-])c(S(=O)(=O)c2ccc(Cl)cc2)n1	10	13µM*	6%	-4%	0%	9
CCOC(=O)CSc1nnc(N)s1	-1	4%	-1%	-23%	5%	-3
COCCNC(=O)c1cc(-c2cccc(OC)c2)on1	42*	10%	-3%	4%	-16%	74*
CC(C)N1CCC(=NNC(=O)c2ccccc2[N+](=O)[O-])CC1	-1	6%	3%	0%	1%	2
COc1cccc(Nc2nc(N)nc(C(F)(F)F)n2)c1	16	2%	2%	-7%	0%	59
Cc1c(C(=O)Nc2ccc(-n3c(C)nc4ccccc4c3=O)cc2)cccc1[N+](=O)[O-]	/	/	3%	/	/	/
Cc1cc(C(=O)N/N=C2\CCCC(=O)C2)c(C)n1-c1ccccc1	17*	18%	-3%	-14%	11%	30*
COC(=O)c1ccc(N=NN2CCOCC2)cc1	41*	-4%	3%	1%	-10%	34*
COc1ccc(C)cc1NC(=O)Nc1ccccc1	6	-2%	0%	1%	1%	-3
CCOC(=O)c1sc(=NC(=O)c2ccc(C)c(C)c2)n(C)c1C	63*	11%	-1%	6%	3%	67*
COc1ccccc1-c1nnc(NC(=O)C(C)SC2=NCCS2)s1 (configuration not stated)	-2	-6%	-1%	-7%	15%	-4
COc1cc(CNC(=O)C2CC2)ccc1OCc1ccccc1	46*	?	-17%	-5%	-20%	64*
Cc1csc(NC(=O)CSc2ncc(-c3ccccc3)[nH]2)n1	30*	1%	-7%	-5%	0%	10
Cn1cnc(S(=O)(=O)N2CCC(C(=O)N3CCN(c4ccccc4F)CC3)CC2)c1	/	/	-7%	/	/	/
CN(C)c1ncnc2ccc(-c3cccc(C#N)c3)cc12	/	/	/	2%	/	/
CC(C)c1ccc(NC(=O)CS(=O)(=O)c2cccc3nsnc23)cc1	/	/	5%	/	/	/
SMILES	Cycloheximide cs	RE007 growth inh	Tb PYK inh	FBPA Giardia inh	LmPK inhibitor	Shiga inhibitor
COc1cccc(C2CC(=O)N(c3ccc(F)cc3)C3=C2C(=O)OC3)c1OC (configuration not stated)	/	/	-4%	/	/	/
COc1ccc(/C=C2\SC(=S)N(CCCC(=O)Nc3ccc(O)cc3)C2=O)cc1	35*	-7%	28%	1%	2%	51*
Cc1cccc(-n2c(-c3csc(C(C)C)c3)n[nH]c2=S)c1	13	3%	?	16%	10µM*	22
O=C(Nc1ccc2c(c1)CCC2)c1ccc(F)cc1	30*	22%	-3%	-15%	-21%	0
CCC(COC(=O)Nc1cccc(C)c1)NC(=O)OCC(C)C (configuration not stated)	36*	30%	0%	-14%	-5%	87*
O=c1[nH]c(=S)n(-c2ccc(Br)cc2)c(O)c1C=Nc1ccc(N2CCOCC2)cc1	16*	-2%	-30%	-18%	-1%	0
Cc1ccc(-c2cc(-c3ccc(F)cc3)n[nH]2)c(O)c1	51*	-10%	1%	0%	-1%	101*
Cc1oc(S(=O)(=O)N2CCCC2)cc1C(=O)Nc1ccccc1	-2	2%	-3%	6%	1%	3
CN1CCCC(C(=O)c2ccc(-c3ccccc3)cc2)C1 (configuration not stated)	23*	-11%	-17%	9%	-2%	34*
Cc1cccc(CNC(=O)c2oc3c(c2C)-c2nn(Cc4ccccc4Cl)cc2CC3)c1	/	/	-3%	/	/	/
CCc1ccc(OCC(=O)N2c3ccccc3CCc3ccccc32)cc1	-3	16%	-8%	1%	5%	-6
CCCCNC(=O)CCCCn1c(=S)[nH]c2c([nH]c3ccc(OC)cc32)c1=O	-4	3%	-12%	4%	-2%	-4
COc1ccc(C2=NN(S(C)(=O)=O)C(c3cccs3)C2)cc1OC (configuration not stated)	44*	-1%	0%	-2%	-9%	66*
COc1cc(/C=C/C(=O)c2ccc(C)cc2)ccc1OCC#N	81*	-24%	5%	-9%	-4%	107*
COc1ccc(O)c(/C=N/NC(=S)Nc2cccc(S(=O)(=O)N(C)C)c2)c1	18*	15%	-20%	-4%	5%	13
CCCCc1nc2c(c3c1C[C@H](C)OC3)CN(C(=O)c1cccnc1)CC2	/	/	/	0%[12.9 µM]	-4%[11.5 µM]	/
COc1cc(OC)c(Nc2ncnc3onc(-c4cccc(Cl)c4)c23)cc1Cl	/	/	7%	/	/	/
CCC1=C2CC[C@H]3C(=O)NC(=O)[C@H]3[C@H]2[C@@]2(Cc3ccccc3)C(=NCC3CC3)OC(=O)N2C1=O	/	/	/	4%	/	/
CCOc1ccc2oc(C(=O)N3CC(C)OC(C)C3)c(C)c2c1 (configuration not stated)	24*	11%	4%	/	-6%	18
CCc1ccccc1N1C(=O)N(Cc2cc(=O)n3ccccc3n2)c2ccccc2S1(=O)=O	/	/	-2%	/	/	/
CC(C)[C@@H](CC(=O)N[C@@H]1CCCC[C@H]1C(=O)N[C@H](CC(=O)N[C@@H](CCC(=O)O)CC(=O)O)Cc1ccccc1)NC(=O)C[C@H](Cc1ccccc1)NC(=O)[C@@H]1CNCC[C@H]1N	/	/	/	-20%	/	/
C/C(=N\NC(=O)OC(C)(C)C)c1cccc([N+](=O)[O-])c1	11	-19%	2%	2%	-4%	29*
CCN(C(=O)Cn1nc(Cc2cccnc2)c2ccccc2c1=O)c1ccccc1F	/	/	-4%	/	/	/
O=C(NC(=S)Nc1ccc(Cl)cn1)C12CC3CC(CC(C3)C1)C2	15*	-23%	-2%	-2%	-4%	46
